D3 ag – qHTS of D3 Dopamine Receptor Agonist: qHTS; D(3) dopamine receptor (Homo sapiens), P35462; 0.58% of 410,000 active; max activation, %; D3R DiscoveRx beta-arrestin cells, luminescence, 90 min; in the data active = max activation above about 30%
Target sequence (P35462 whole entry, looked up): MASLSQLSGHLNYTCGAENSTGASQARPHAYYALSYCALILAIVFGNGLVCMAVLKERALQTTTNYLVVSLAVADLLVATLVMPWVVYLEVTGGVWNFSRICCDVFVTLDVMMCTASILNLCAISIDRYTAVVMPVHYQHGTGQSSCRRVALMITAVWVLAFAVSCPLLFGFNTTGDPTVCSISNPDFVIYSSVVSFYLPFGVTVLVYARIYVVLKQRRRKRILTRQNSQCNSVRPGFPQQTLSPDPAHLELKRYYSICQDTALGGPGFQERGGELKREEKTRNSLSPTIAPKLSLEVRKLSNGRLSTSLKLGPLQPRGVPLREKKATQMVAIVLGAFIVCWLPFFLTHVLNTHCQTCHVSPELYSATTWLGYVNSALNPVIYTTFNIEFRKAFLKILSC
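Agonist mode: compounds and dopamine controls were applied to plated cells for 90 min at 37 degrees C after an overnight attachment at 1500 cells/well. Luminescent read-out followed 30 - 60 minutes at room temperature with DiscoveRx detection reagent.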
D3 antag – qHTS of D3 Dopamine Receptor Antagonist: qHTS; max response, negative = inhibition, %; 2.5% of 360,000 active; D(3) dopamine receptor (Homo sapiens), P35462; AID 652054, 2013; D3R cells, DiscoveRx beta-arrestin luminescence, antagonist mode; stronger effect = lower value; in the data active = max response below about -50%; inconclusive = no clear call, values can overlap the other calls
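Cells expressing the human receptor were seeded at 1500 cells/well, incubated overnight at 37 degrees C in 5% CO2, then exposed to library compounds with dopamine controls for 90 minutes at 37 degrees C before luminescent detection.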
TRPML1 ag – qHTS for Agonists of the Human Mucolipin Transient Receptor Potential 1 (TRPML1). Mucolipin-1 (Homo sapiens), Q9GZU1. TRPML1-expressing cells, Ca2+ dye fluorescence, FDSS. activation, % (concentration not given with the values). 0.12% of 410,000 active. AID 624414, 2012; in the data active = activation above about 50%; inconclusive = mostly about 30% to 49%
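Agonist activity was taken from a 110 s kinetic Ca2+ dye read on the FDSS after pinning compounds onto TRPML1-DL cells. The cells were seeded at 1,500/well with Tet inducer, incubated about 16 h, then dye-loaded at room temperature.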
TRPML1 inh – qHTS for Inhibitors of the Human Mucolipin Transient Receptor Potential 1 (TRPML1). Mucolipin-1 (Homo sapiens), Q9GZU1. TRPML1-inducible cells, Ca2+ dye fluorescence, FDSS; stronger effect = lower value; inhibition of EC80 agonist-evoked calcium signal. activity change, negative = inhibition, % (test concentration not listed). 0.02% of 390,000 active. AID 624415, 2012; in the data active = activity change below about -50%; inconclusive = between about -30% and that limit;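 note: stimulus is agonist 54-4 at its EC80 concentration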
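TRPML1-DL cells, Tet-induced overnight (~16 h, 37 °C) at 1,500 cells/well, were loaded with Ca8 no-wash dye plus quencher for 45-90 min at room temperature. Compounds were pinned during FDSS kinetic reading; agonist 54-4 at EC80 (4 uM final) then added.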
Hits are given with their value; – = inactive; ? = inconclusive; · = no result shown. Compounds with a hit are over-represented: about 2.9% of the library has one in this group of screens.

SMILES | D3 ag | D3 antag | TRPML1 ag | TRPML1 inh
Cc1ccc(OCC(O)CN2CCN(c3ccccc3)CC2)cc1 (configuration not stated) | – | -75 | – | –
COc1ccc(Nc2nc3ccccc3n3c(N)nnc23)cc1 | – | · | – | –
CCSc1ncc(Cl)c(C(=O)Nc2sc3c(c2C(=O)OC)CCCC3)n1 | · | · | – | ·
O=c1c2cc(N3CCOCC3)ccc2[nH]c(=S)n1CCCN1CCCCC1 | – | – | – | –
Cc1ccc2nc(-c3ccccn3)c(Nc3ccccc3C)n2c1 | – | -59.2 | – | –
O=C(CC1NCCc2ccccc21)Nc1ccc(Oc2ccccc2)cc1 (configuration not stated) | – | ? | – | ?
c1cnc2cc3c(cc2n1)[C@@H]1CNC[C@H]3C1 | – | · | · | ·
COc1ccccc1NC(=O)Cn1c(=O)n(CC2CCC(C(=O)NCCc3ccccc3)CC2)c(=O)c2ccccc21 (configuration not stated) | – | · | – | –
CC(C)C[C@@H](CSc1ccccc1)N1CCN(CCc2ccccc2)CCC1=O | – | -56.2 | – | –
COc1ccc(C(CNC(=O)COc2ccc(F)cc2Cl)N2CCCCC2)cc1 (configuration not stated) | – | – | – | –
COc1ccc2c(c1)c1c(c(=O)n(-c3ccccc3)c(=O)n1CC(=O)Nc1ccc(F)cc1)n2C | – | · | – | –
COc1cc(/C=C2\SC(=Nc3ccc(Cl)c(C(=O)O)c3)NC2=O)c(Br)c(Br)c1O | – | – | 67.2 | –
Cc1c(NC(=O)CC(O)(C(F)(F)F)C(F)(F)F)c(=O)n(-c2ccccc2)n1C | – | – | – | –
O=C1NC(=S)NC1=Cc1ccc(O)cc1 | – | – | – | –
CC(O)(c1ccccc1)c1nc(-c2cc3ccccc3o2)cs1 (configuration not stated) | – | -58 | – | ·
O=C(/C=C/c1ccccc1)N1CCN(CC(O)COc2ccccc2)CC1 (configuration not stated) | – | -71 | – | –
CCCc1cc(=O)oc2c(CN3CCN(C)CC3)c(O)ccc12 | 32 | – | – | –
Cc1cc(C(C)(C)C)cc(C)c1CC1=NCCN1 | – | -79.3 | – | –
Cc1ccc2nc(N3CCN(Cc4nnnn4Cc4ccccc4)CC3)c(C#N)cc2c1 | – | -73.7 | – | –
Cc1ccc(C(=O)NCCN2CCC(n3c(=O)[nH]c4ccccc43)CC2)cc1C | – | -111 | – | ·
O/N=C(/C[n+]1ccsc1)c1ccc(I)cc1 | · | · | – | ·
Cc1ccc(OCCN2CCN(C(=O)CCC(=O)Nc3nnc(C)s3)CC2)cc1 | 37 | – | – | –
O=[N+]([O-])c1ccc(CN2CC(N3CCN(CCO)CC3)CS2(=O)=O)cc1 (configuration not stated) | – | – | – | –
Cc1nnsc1S(=O)c1ccc(Cl)cc1 (configuration not stated) | – | – | – | –
O=c1cc(-c2ccccc2Cl)oc2c(NS(=O)(=O)c3cc(Cl)cc(Cl)c3O)ccc(O)c12 | 36.0 | – | – | –
SMILES | D3 ag | D3 antag | TRPML1 ag | TRPML1 inh
C[C@@H](C[C@@H](O)[C@H](O)C(C)(C)O)[C@@H]1CC[C@]2(C)C3=CC[C@H]4C(C)(C)C(=O)CC[C@]4(C)[C@H]3CC[C@@]12C | 45 | – | – | –
Cc1ccc(C2C(C(=O)c3cc4ccccc4o3)=C(O)C(=O)N2CCN2CCOCC2)o1 (configuration not stated) | – | -55.8 | – | –
Cc1cccc(N2CCN(C(=O)COc3noc4nc(C)cc(C)c34)CC2C)c1 (configuration not stated) | 34 | – | – | –
Cc1ccc(NC(=O)c2ccccc2)cc1 | – | – | – | –
O=C(NCCN1CCC(n2c(=O)[nH]c3ccccc32)CC1)c1ccccc1 | – | -113 | – | ·
COc1ccc(-c2nsc(NC(=O)COc3ccc(C)c(C)c3)n2)cc1 | – | · | – | –
COc1ccc(C(=O)c2c(-c3cccc(C)c3)oc3ccc(N4CCOCC4)cc23)cn1 | 36 | – | – | –
CC(C)C[C@H]1CNC(=S)N1C[C@H]1CCCN1C[C@H](Cc1ccccc1)N1C[C@H](Cc2ccc(O)cc2)N(CC2CCCCC2)C1=S | – | – | – | –
COc1ccc(Cl)cc1NC(=O)CCCn1c(C)c2cnn(-c3ccccc3)c(=O)c2c1C | 42 | · | – | –
CC(C)c1ccc(NC(=O)CN2C=NS(=O)(=O)c3ccccc32)cc1 | – | · | – | –
COc1ccccc1N1CCN(CC(O)c2ccccc2)CC1 (configuration not stated) | – | -54.9 | – | –
Cc1c(Cl)c(-c2n[nH]c(=S)n2-c2ccc(F)cc2)nn1C | – | -65.9 | – | –
O=C(Nc1nc2c(s1)CCCC2)C1CCCN1C(=O)c1cccs1 (configuration not stated) | – | -53 | – | –
CC(C)=CCC12Oc3cc(O)ccc3C1(O)Oc1cc(O)c([C@H]3C=C(C)CC(c4ccc(O)cc4O)[C@H]3C(=O)c3ccc(O)cc3O)c(O)c1C2=O (some centres not stated) | – | -52 | · | ·
COc1cc(-c2cc(C(=O)OCC(=O)NC3CC3)c3ccccc3n2)cc(OC)c1OC | 32 | – | – | –
Cc1cc(Oc2ccccc2)nc(C#N)n1 | · | · | – | ·
OC(CN1CCOCC1)c1ccc(F)cc1 (configuration not stated) | – | – | – | –
CC1(C(=O)NS(=O)(=O)c2ccc(F)cc2F)CCN1C(=O)c1ccco1 (configuration not stated) | – | – | – | ·
COc1ccccc1C1NC(=O)c2n[nH]c(-c3cccs3)c21 (configuration not stated) | – | · | – | –
OC1(c2ccc(Br)cc2)CCN(Cc2cccc(Br)c2)CC1 | – | -106 | · | ·
O=S1(=O)Nc2c(ccc3cccnc23)-c2ccccc21 | – | -137 | – | –
O=C(Cn1nc(Cc2cccnc2)c2ccccc2c1=O)Nc1ccc(F)c(Cl)c1 | 39 | · | – | –
C(=C\c1ccccc1)/CN1CCN(C(c2ccnc3ccccc23)c2nnnn2C2CCCCC2)CC1 (configuration not stated) | – | ? | – | –
N#CC1=C(N)Oc2cc(N)ccc2C1c1cccnc1 (configuration not stated) | – | – | – | –
CCOC(=O)c1c(C)[nH]c(C)c1S(=O)(=O)N1CCCC(C(=O)Nc2cccc(CC)c2)C1 (configuration not stated) | – | · | – | –
CCCN[C@@H]1C(=O)N2C(C(=O)OCCC)=C(C)CS[C@H]12 | – | – | – | –
CC[C@]12c3[nH]c4ccc(OC)cc4c3CCN1C(=O)C(CC(=O)NCCCn1ccnc1)C[C@@H]2C(=O)N1CCN(C(=O)c2ccco2)CC1 (some centres not stated) | – | – | – | –
CCC(=O)N1CCCc2cc(S(=O)(=O)N3CCC(C(=O)Nc4ccccc4CC)CC3)ccc21 | – | · | – | –
O=C(CNC(=O)C1CCCCC1)OCc1ccccc1 | · | · | – | ·
